ELG1 repair inh: inhibitors of ELG1-dependent DNA repair in HEK293T cells. HEK293T ELG1-luciferase reporter, luminescence, 16 h; DNA damage induced by 5-fluorouridine. Potency, µM (doses to about 46.1 µM), for inactives: at the highest dose activity change, negative = inhibition, most hits filed as inhibitors. 330,000 tested, 2.3% active. AID 504467; note: % is set by controls: 0 for no effect and ±100 for the full control effect; nearly all actives have a fitted effect of over 55% in size
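In this reporter screen, reduction of luminescence relative to DMSO vehicle indicated activity. Compounds and 5-fluorouridine were added together to 2,000 cells per well, incubated for 16 hr at 37 °C, then developed with ONE-Glo.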
PGK inhibitor: inhibitors of T. brucei phosphoglycerate kinase | P07378 | PGK/GAPDH coupled, Kinase-Glo luminescence, 60 min | Potency, µM (doses to about 57.5 µM), for the others: at the top dose activity change, negative = inhibition, hits mostly inhibitors | 380,000 tested, 0.043% active | AID 602233; note: % is set by controls: 0 for no effect and ±100 for the full control effect; nearly all actives have a fitted effect of over 60% in size
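Luminescent ATP detection (Kinase-Glo Plus) follows a 60-minute room-temperature incubation, with wells lacking PGK as controls. Buffer: 100 mM TEA (pH 7.6), 5 mM MgCl2, 0.01% Tween-20. Coupling enzyme GAPDH (100 nM final) supplies unstable 1,3-BPG in-well.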
Rango dissoc inh: prevents RanGTP from dissociating the Rango-importin beta complex | O95149+P62826 | Biochemical FRET Rango-importin beta, RanGTP-induced dissociation | Potency, µM (highest dose often 46.1 µM), inactives show at the top dose activity change, negative = inhibition | 340,000 tested, 0.071% active; calls by dose curve; note: % of control where 0% means no effect; nearly all actives have a fitted effect of over 45% in size
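Rango FRET biosensor (snurportin-1 IBB flanked by N-terminal EYFP and C-terminal CFP10) at 0.1 uM, with 0.25 uM importin beta in PBS, 1mM DTT, 0.02% Tween-20, 0.1% BSA. 0.6 uM Ran, 2mM GTP and 0.2 uM RCC1 were then added for 45 min at room temperature. Inhibition read as loss of FRET rise.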
Rango complex inh: Rango-importin beta binding inhibition. Q14974. Rango CFP/YFP FRET sensor + importin beta, 45 min. Potency, µM (highest dose often 92.2 µM), inactives show at the highest dose inhibition of complex formation. 340,000 tested, 0.031% active. AID 540263; calls by dose curve;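 note: 0% = DMSO wells and 100% = buffer wells lacking importin beta; nearly all actives have a fitted effect of over 15% in size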
Target sequence (Q14974 whole entry, looked up): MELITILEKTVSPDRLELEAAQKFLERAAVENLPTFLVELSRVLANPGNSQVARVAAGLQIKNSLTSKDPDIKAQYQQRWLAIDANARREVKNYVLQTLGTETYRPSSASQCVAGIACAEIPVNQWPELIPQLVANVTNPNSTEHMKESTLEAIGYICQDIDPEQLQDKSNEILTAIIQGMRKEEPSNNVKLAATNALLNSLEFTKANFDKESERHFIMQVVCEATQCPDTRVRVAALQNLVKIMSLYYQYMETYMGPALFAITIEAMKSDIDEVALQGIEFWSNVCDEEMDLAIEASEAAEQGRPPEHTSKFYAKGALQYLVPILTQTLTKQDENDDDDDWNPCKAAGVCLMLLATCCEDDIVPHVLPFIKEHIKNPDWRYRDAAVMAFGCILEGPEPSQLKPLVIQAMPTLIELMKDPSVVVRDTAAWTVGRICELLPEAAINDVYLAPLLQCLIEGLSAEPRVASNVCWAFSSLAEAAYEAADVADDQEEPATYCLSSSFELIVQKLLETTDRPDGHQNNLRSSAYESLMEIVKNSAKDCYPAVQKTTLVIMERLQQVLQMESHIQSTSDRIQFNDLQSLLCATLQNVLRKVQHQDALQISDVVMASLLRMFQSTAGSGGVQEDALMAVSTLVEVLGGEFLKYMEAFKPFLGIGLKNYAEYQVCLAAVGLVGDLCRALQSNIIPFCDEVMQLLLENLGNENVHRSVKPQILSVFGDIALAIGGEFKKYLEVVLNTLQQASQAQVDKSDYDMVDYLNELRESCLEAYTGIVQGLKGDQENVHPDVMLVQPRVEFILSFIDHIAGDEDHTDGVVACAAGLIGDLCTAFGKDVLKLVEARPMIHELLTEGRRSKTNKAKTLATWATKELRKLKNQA
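FRET biosensor (snurportin 1 IBB flanked by EYFP and cerulean), 50 nM, with compound 5 min, then 0.125 microM importin beta in PBS, 1 mM DTT, 0.02% Tween-20, 0.1% BSA. CFP/YFP ratio read after 45 min at room temperature; pre-read flags interference.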
Tb PFK block: T. brucei PFK enzyme inhibition; Potency, µM (top dose mostly 57.5 µM), inactives show at the top dose activity, negative = inhibition, usual class: inhibitors; 330,000 tested, 0.17% active; T. brucei PFK, ADP-Glo luminescence; O15648;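 note: 0% = uninhibited 1x PFK enzyme wells and -100% = no-enzyme wells; nearly all actives have a fitted effect of over 60% in size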
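In TEA buffer at pH 8.0 with 5 mM MgCl2, enzyme (1.25 nM) converted F6P (0.5 mM) and ATP (0.1 mM) for 45 min at room temperature. ADP product was read by luciferase luminescence.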
PKM2 activator: activators of human pyruvate kinase M2; P14618; purified PKM2, Kinase-Glo ATP luminescence, activation; response scale: 0% is enzyme alone, no compound; Potency, µM (highest dose often 57.5 µM), without a hit: at the highest dose activation, most hits filed as activators; 260,000 tested, 0.34% active; AID 1631; note: % is set by controls: 0 for no effect and ±100 for the full control effect; nearly all actives have a fitted effect of over 55% in size
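Purified hPK-M2 (>95%) run at intermediate activity with 0.1 mM ADP and 0.5 mM PEP in 50 mM imidazole pH 7.2, KCl, MgCl2; 1 h room temperature. ATP formed read by Kinase-Glo luminescence; normalized to uninhibited and no-enzyme controls.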
Starred values were filed as active, the others as inactive. Only some compounds are listed: those with a hit (about 2.4% of all), similar ones and a draw of the others. Unless noted, calls come from the whole dose curve; as a rule, active = well fitted curve in the direction sought with a large enough effect; inconclusive = small, poorly fitted or top-dose-only effect, or another doubt; inactive = no such curve, though single readings can be large; an effect the other way counts as inactive or inconclusive. Potency is the fitted concentration of half-maximal effect.

What do the screens show for `CCOC(=O)CC1=C(C(=O)OCC)C(c2ccc(OC)c(OC)c2)C(C#N)=C(N)O1` (stereo not drawn)?
ELG1 repair inh: 2%; PGK inhibitor: -8%; Rango dissoc inh: -10%; Rango complex inh: inconclusive; Tb PFK block: 23%; PKM2 activator: 8%

How did CCN(CC)S(=O)(=O)c1ccc(C)c(NC(=S)N2CCN(Cc3ccc4c(c3)OCO4)CC2)c1 do in these assays?
ELG1 repair inh: inconclusive; PGK inhibitor: 5%; Rango dissoc inh: 1%; Rango complex inh: 0%; Tb PFK block: 3%; PKM2 activator: 3%

What do the screens show for `Cc1cc(C(=O)NNc2ccc(C)c(C)c2)no1`?
ELG1 repair inh: 8.2µM*; PGK inhibitor: -3%; Rango dissoc inh: -2%; Rango complex inh: inconclusive; Tb PFK block: 2%; PKM2 activator: 16%

Results for CCCCCN(C(=O)CCC(=O)OCC(=O)c1cccc(OC)c1)c1c(N)n(CCCC)c(=O)[nH]c1=O ?
ELG1 repair inh: 4%; PGK inhibitor: -8%; Rango dissoc inh: 4%; Rango complex inh: 0%; Tb PFK block: 2%; PKM2 activator: -6%

What do the screens show for `CCOC(=O)C1CCN(C(c2cccc(F)c2)c2c(O)cc(C)n(CCOC)c2=O)CC1` (stereo not drawn)?
PGK inhibitor: inactive

How did Oc1ccc(/C=N\Nc2cc(N3CCOCC3)nc(N3CCOCC3)n2)c(O)c1 do in these assays?
ELG1 repair inh: 10µM*; PGK inhibitor: -4%; Rango dissoc inh: -12%; Rango complex inh: inconclusive; Tb PFK block: 11%; PKM2 activator: -1%

What do the screens show for `O=C(Nc1nc(-c2ccccc2)cs1)C1CCCN(S(=O)(=O)c2ccccc2)C1` (stereo not drawn)?
ELG1 repair inh: 2.3µM*; PGK inhibitor: -1%; Rango dissoc inh: 0%; Rango complex inh: -1%; Tb PFK block: 6%; PKM2 activator: 1%

Results for COC(=O)c1ccccc1NC(=O)NCCc1c(C)nn(C)c1C ?
PGK inhibitor: 9%

How did CCOc1cc(C(N)=O)cc(Cl)c1OCC do in these assays?
ELG1 repair inh: -20%; PGK inhibitor: -2%; Rango dissoc inh: 4%; Rango complex inh: 6%; Tb PFK block: -2%; PKM2 activator: 0%

What do the screens show for `COc1cccc(N2CCN(C(=O)c3ccc(CS(=O)Cc4ccc(C)cc4)o3)CC2)c1` (stereo not drawn)?
ELG1 repair inh: 15µM*; PGK inhibitor: -4%; Rango dissoc inh: 7%; Rango complex inh: -1%; Tb PFK block: -1%

How did Cc1cccc(NC(=O)CSc2nc3ccccc3nc2N2CCCC2)c1C do in these assays?
ELG1 repair inh: inconclusive; PGK inhibitor: inactive; Rango dissoc inh: 14%; Rango complex inh: -2%; Tb PFK block: 0%; PKM2 activator: -22%

How did COc1cccc(/C=N/Nc2nc(Nc3ccc([N+](=O)[O-])cc3)nc(N3CCCC3)n2)c1O do in these assays?
ELG1 repair inh: 6.5µM*; PGK inhibitor: inactive; Rango dissoc inh: 11%; Rango complex inh: 5%; Tb PFK block: -9%; PKM2 activator: 0%

How did COc1ccc(Oc2nnc(-c3ccc(C)cc3)c3ccccc23)cc1 do in these assays?
ELG1 repair inh: 11%; Rango dissoc inh: -4%; Rango complex inh: 4%; Tb PFK block: 14%; PKM2 activator: -7%

What do the screens show for `O=C1C=CC(=C(c2ccc(O)cc2)c2ccc(O)cc2)C=C1`?
ELG1 repair inh: 13µM*; PGK inhibitor: -3%; Rango dissoc inh: 8%; Rango complex inh: -2%; Tb PFK block: -20%

Screening results from PubChem.
